HSP90 refold inh – HSP90 inhibitors, primary screen, cell lysate, luminescence. Rabbit reticulocyte lysate, luciferase refolding luminescence, 3 h. inhibition, % at 5.6 µM. 0.91% of 290,000 active. AID 1789, 2009;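 active means inhibition above the screen-wide mean plus 3 SD, computed separately per campaign, cut at about 16% in these data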;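 further: 0% = DMSO wells and 100% = 60 µM geldanamycin wells; inhibitors lower the luminescence because luciferase stays unfolded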
HSF-1 act – HSF-1 activators, primary screen, NIH3T3-HGL cells, MG132 stress, luminescence, single point; NIH3T3-HGL HSF-1 luciferase reporter, 8 h; 100% = twice DMSO control signal; activation, % at 9 µM; 1.7% of 300,000 active;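 active means mean replicate activation of at least 50% with a set share of replicates each reaching 50%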;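 further: 0% = median of the neutral control wells and 100% = twice that signal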
LMP1 NFkB inh – EBV LMP1-driven NF-kappaB luciferase reporter inhibitors, primary screen, cell-based, luminescence, single point; LMP1-induced NF-kappaB luciferase reporter cells; AID 504558, 2011; inhibition, % at 12.5 µM; 0.69% of 350,000 active; in the data active means inhibition above about 41%;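 further: 0% = neutral control wells and 100% = reference inhibitor control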
TROY signal inh – inhibitors of TROY-driven NF-kB signaling, primary screen, Q293 LMP1-TROYcd cells, NF-kB luciferase, uHTS; inhibition, % at 10 µM; 0.98% of 360,000 active; AID 1347056, 2019; Q293 LMP1-TROYcd NF-kB luciferase reporter, 4 h;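 active means compounds whose plate-normalised and pattern-corrected inhibition of the luciferase reporter signal at the single screening dose is 50% or more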
HSF1 inh – HSF1 inhibitors in luciferase reporter cells, primary screen, cell-based, NIH3T3, luminescence | NIH3T3-HGL HSE-luciferase, MG132-induced, luminescence 8 h; stronger effect = lower value | activity change, negative = inhibition, % at 7.5 µM (by protocol) | 0.77% of 300,000 active | AID 2098, 2009;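 active means more than half of replicate wells show activity change below -50%, luminescence cut by over half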;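 further: luciferase reports HSF-1 transcriptional activity via heat shock element; 0% = median of DMSO wells and -100% = zero luminescence signal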
TWEAK-Fn14 inh – inhibitors of TWEAK-Fn14 signaling, primary screen, luciferase reporter cells, uHTS; TWEAK-stimulated Fn14 reporter cells, luciferase luminescence, 8 h; inhibition, % at 10 µM; 2% of 360,000 active; in the data active means inhibition above about 50%
Starred values were filed as active, the others as inactive; nt = no result given. Sampled rows, rich in hits. Any-hit rate of the full collection: about 4.7%.

SMILES	HSP90 refold inh	HSF-1 act	LMP1 NFkB inh	TROY signal inh	HSF1 inh	TWEAK-Fn14 inh
COCCCNC(=O)c1csc([C@H]2C[C@H](O)[C@@H](CO)O2)n1	nt	nt	nt	-2	nt	-2
O=C(Nc1cc(C(F)(F)F)cc(C(F)(F)F)c1)Nc1cnn(-c2ccc([N+](=O)[O-])cc2)c1C(F)(F)F	4	-8	57*	11	-21	23
O=C(N/N=C/C(Br)=C/c1ccccc1)C1CC1	4	47	-13	-14	47	-14
C[C@@H]1CCCCO[C@H](CN(C)C(=O)Cc2ccccc2)[C@@H](C)CN([C@H](C)CO)C(=O)c2cc(N(C)C)ccc2O1	nt	nt	2	-6	nt	-7
Cc1nn(-c2ccccc2)c(-c2ccccc2[N+](=O)[O-])c1CC#N	nt	nt	nt	29	nt	-1
COc1ccccc1NC(=O)c1ccc(COc2ccc3c(c2)CCC3)cc1	2	25	-1	-84	11	-18
O=C(COC(=O)c1cc(S(=O)(=O)Nc2ccccc2Cl)ccc1O)Nc1nc2ccccc2s1	2	nt	-6	60*	nt	-11
O=C(Nc1ccc(Br)c(C(F)(F)F)c1)c1ccc(C(F)(F)F)cc1	-6	8	nt	47	7	63*
O=C(Nc1ccncc1)c1cc(C2CCCCN2C(=O)CCc2ccccc2)on1 (stereo not given)	nt	nt	nt	2	nt	24
CC(NC(=O)OCc1ccccc1)C(=O)Oc1cc2oc(=O)cc(-c3ccccc3)c2cc1Cl (stereo not given)	0	-20	9	37	-15	71*
C/C=C/c1ccc(OCC(=O)Nc2cc(OC)c(OC)c(OC)c2)c(OC)c1	-2	-60	9	17	-52*	-13
CCc1nc2c(OCCc3cccc(OC)c3)cccn2c1N(C=O)Cc1ccc(OC)cc1	nt	nt	nt	-1	nt	10
Cc1ccc(/C(N)=N/OC(=O)c2ccc(Cl)cc2Cl)cc1	7	-28	-6	61*	-23	79*
CC(C)CN(C(=O)COC(=O)C12CC3CC(CC(O)(C3)C1)C2)c1c(N)n(Cc2ccccc2)c(=O)[nH]c1=O	nt	nt	1	8	nt	4
COc1cccc(CN2CC(C(=O)NCc3ccc(C)o3)CCC2=O)c1 (stereo not given)	0	108*	-3	25	59	9
CN1CCN(CC(=O)Nc2nnc(-c3cccs3)s2)CC1	-1	-62	-10	-19	-54*	3
CCCCn1nnnc1C(c1ccccc1)N1CCN(c2ccc(C(F)(F)F)cc2[N+](=O)[O-])CC1 (stereo not given)	nt	nt	nt	3	nt	4
Cc1ccsc1/C=N/NC(=O)c1ccc2c(c1)OCCO2	12	33	59*	7	2	70*
O=C(Nc1cccc(O)c1)c1cccc(S(=O)(=O)N2CCCC2)c1	4	6	0	-1	1	-14
CCCCC1CC2=C(C(=O)OC(C)(C)O2)C(c2ccc(Cl)cc2)O1 (stereo not given)	nt	nt	nt	-6	nt	17
CCC(c1nnnn1-c1ccc2c(c1)OCCO2)N1CCN(c2ccccc2OC)CC1 (stereo not given)	nt	nt	nt	2	nt	6
COc1ccc(C2Nc3ccccc3C(=O)N2Cc2ccco2)cc1COc1ccccc1F (stereo not given)	4	76*	18	0	36	25
CCN(CC)CCNc1ccc(CO)c2oc3ccccc3c(=O)c12	nt	nt	1	-30	nt	-30
CCc1cc(C(c2ccc(F)cc2)N2CCOCC2)c(NC(=O)c2ccccc2)s1 (stereo not given)	2	63*	-8	-30	35	27
O=S(=O)(Nc1nc2ccccc2nc1N1CCc2ccccc2C1)c1ccc(Br)cc1	17*	nt	-14	14	nt	78*
O=C(OCCN1C(=O)c2cccc3c(N4CCOCC4)ccc(c23)C1=O)c1ccc(Cl)cc1	0	14	16	42	10	66*
Cc1ccc(S(=O)(=O)c2c(C(=O)c3ccccc3)cnc3cc4c(cc23)OCCO4)cc1	1	-74	6	-24	-66*	45
CCCn1c2ccccc2c2cnn(CC(=O)O)c(=O)c21	0	-8	2	2	0	-9

Screening data from PubChem BioAssay.
